# eLon inh – inhibitors of E. coli Lon protease, primary screen, biochemical, fluorescence polarization. inhibition, % at 7.94 µM. AID 602123, 2011. purified E. coli Lon protease. 0.42% of 360,000 active. P0A9M0; in the data active = inhibition above about 13%, passing the limit was not always enough;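 note: 0% = enzyme with probe and DMSO and 100% = no enzyme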
# MEX-5 binding – MEX-5 zinc finger RNA-binding disruptors – biochemical, C. elegans, fluorescence polarization, MLPCN library, primary screen. Zinc finger protein mex-5 (Caenorhabditis elegans), Q9XUB2. 0.38% of 300,000 active. AID 1832, 2009. MEX-5/FITC-TCR2 RNA binding; active compounds read low. activity score (negative = inhibition of binding), % at 10 µM;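 active = inhibition past about -25% in most replicates, and total fluorescence under double the plate's negative control median, limit read from the data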;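 note: 0% = DMSO and -100% = 5 µM competing unlabeled TCR2 RNA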
# Target sequence (Q9XUB2 whole entry, looked up): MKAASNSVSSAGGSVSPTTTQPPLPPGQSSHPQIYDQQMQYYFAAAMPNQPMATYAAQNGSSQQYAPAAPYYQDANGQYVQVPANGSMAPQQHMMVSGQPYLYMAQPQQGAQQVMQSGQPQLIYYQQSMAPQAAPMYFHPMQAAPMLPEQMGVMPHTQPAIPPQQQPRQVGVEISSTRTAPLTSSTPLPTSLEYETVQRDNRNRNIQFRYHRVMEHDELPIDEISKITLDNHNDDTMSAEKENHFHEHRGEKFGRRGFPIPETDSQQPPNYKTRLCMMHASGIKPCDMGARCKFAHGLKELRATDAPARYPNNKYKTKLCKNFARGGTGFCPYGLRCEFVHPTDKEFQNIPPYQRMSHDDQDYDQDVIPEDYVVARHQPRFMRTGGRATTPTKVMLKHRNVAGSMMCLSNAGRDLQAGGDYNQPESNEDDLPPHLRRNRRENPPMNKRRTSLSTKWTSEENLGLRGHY
# MCL1 BIM primary – inhibitors of MCL1 binding to BIM-BH3, primary screen, biochemical, fluorescence polarization; GST-MCL1 / FITC-Bim-BH3 fluorescence polarization; inhibition, % at 10.9 µM; 0.68% of 320,000 active; AID 2057, 2009;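 active = inhibition above the mean inhibition of all tested compounds plus 3 SD, set per campaign, cut at about 40% in these data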;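 note: 0% = DMSO wells and 100% = unlabeled Bim-BH3 peptide control; higher means more loss of mP so more displacement of Bim peptide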
# BCLXL inh – inhibitors of human Bcl-xL, primary screen, biochemical, fluorescence polarization, HTS; Bcl-2-like protein 1 (Homo sapiens), Q07817; GST-Bcl-xL / FITC-Bim BH3 peptide fluorescence polarization; inhibition, % at 10.9 µM; 0.7% of 320,000 active; AID 2129, 2009;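 active = inhibition above the mean of all tested compounds plus 3 SD, cutoff set per campaign, cut at about 30% in these data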;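 note: 0% = DMSO wells and 100% = unlabeled Bim-BH3 peptide competitor; inhibitors lower millipolarization by displacing the labeled peptide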
# GLD-1 TGE inh – GLD-1/TGE RNA complex disruptors, primary screen, biochemical, fluorescence polarization; Female germline-specific tumor suppressor gld-1 (Caenorhabditis elegans), Q17339; purified GLD-1 + fluorescein TGE RNA; inhibition, % at 5.96 µM; 0.44% of 320,000 active; AID 2280, 2010;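 active = percent inhibition above a per-plate cutoff, the plate mean of test compounds plus 3 SD, cut at about 30% in these data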;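 note: 0% = DMSO wells with GLD-1 and probe and 100% = wells lacking GLD-1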
# GLD-1 TGE cf – GLD-1/TGE RNA binding inhibitors, retest, confirmation, biochemical, fluorescence polarization, triplicate. inhibition, % at 5.96 µM. GLD-1/FL-TGE RNA fluorescence polarization. 10% of 550 active. shares compounds with GLD-1 TGE inh. AID 2459, 2010;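 active = average inhibition across triplicates above the hit cutoff set in the primary screen, cut at about 32% in these data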;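 note: 0% = GLD-1 with RNA probe and DMSO and 100% = wells lacking GLD-1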
# * marks the source's active call; other numbers are inactive results; . = no result shown. Most compounds without a hit are left out; they make up all but 1.4% or so of the library.
SMILES,eLon inh,MEX-5 binding,MCL1 BIM primary,BCLXL inh,GLD-1 TGE inh,GLD-1 TGE cf
CCOC(=O)C1=C(COC(=O)COc2cc(C)ccc2C)NC(=O)NC1C (configuration not stated),-5.8,1.8,0.9,4.7,1.9,.
COc1ccc2nc(SCC(=O)N(C)C3CCCCC3)[nH]c2c1,-8.9,.,-0.9,-2.0,8.2,.
C=CCc1cccc(/C=N/c2ncn[nH]2)c1O,8.0,1.6,14.2,3.7,-2.1,.
CCOC(=O)[C@]12CCC=C1N(Cc1ccco1)C(=O)[C@H](CC(=O)NCC13CC4CC(CC(C4)C1)C3)C2,-2.7,.,.,.,.,.
COc1ccc2c(c1)CC/C(=C\c1ccc(C)o1)C2=O,-27.6,-2.2,48.2*,43.3*,39.3*,-11.6
O=C(NCCOc1ccc(Cl)cc1)c1ccc2ccccc2n1,-2.0,.,2.5,4.3,53.6*,-4.0
CCC(C)NC(=O)C1(O)c2cc(Br)ccc2NC(=O)N1c1cccc(OC)c1 (configuration not stated),-3.0,0.6,-2.9,-2.9,-1.8,.
CCc1ccc(OCC(O)Cn2c(N3CCCCC3)nc3c2c(=O)[nH]c(=O)n3C)cc1 (configuration not stated),-4.4,0.1,-0.9,2.6,35.9*,-2.9
COc1ccc2nc(N3CCC(O)CC3)c(C#N)cc2c1,-0.3,-16.4,38.0,41.9*,36.8*,30.8*
O=C1CC(/C=C/c2ccc([N+](=O)[O-])cc2)=Nc2ccccc2N1,3.9,.,1.9,0.2,-0.8,.
COc1cccc(NC(=O)C(C)SCc2ccccc2)c1 (configuration not stated),-3.9,0.9,3.5,8.6,2.8,.
COC(=O)CP(=O)(c1ccccc1)c1ccccc1,-6.3,0.4,37.4,32.0*,39.5*,-0.8
COC(=O)c1ccc(NC(=O)CSc2ccccc2)cc1,2.5,-0.8,32.0,37.9*,36.7*,-6.2
COc1ccc(S(=O)(=O)C(C#N)c2nc3ccccc3nc2N2CCCC(C)C2)cc1 (configuration not stated),7.7,-7.3,41.0*,43.4*,33.3*,6.5
COc1ccccc1N1C(=O)c2cccc3c(C(=O)O)ccc(c23)C1=O,-0.1,-0.6,-3.9,5.0,-0.2,.
COc1ccc(Cl)cc1-c1cc(C(=O)NCc2ccco2)[nH]n1,3.5,.,.,.,.,.
CCOc1cc(CNCc2cccs2)cc(Br)c1OCC,6.4,3.3,-5.7,-0.7,37.4*,6.5
O=C(c1cc([N+](=O)[O-])cc([N+](=O)[O-])c1)N1CCOCC1,-0.1,0.8,10.9,5.1,-2.8,.
CCN(CC)CCNc1cc(C)c(C#N)c2nc3ccccc3n12,-25.7,-6.9,35.3,33.5*,31.8*,4.9
CCc1ccc(NC(=O)N(CCN2CCOCC2)Cc2ccc3c(c2)CCCN3CC)cc1,0.2,-4.5,22.8,23.8,1.0,.
CC1CCN(S(=O)(=O)c2ccc3nc(-c4ccccn4)cc(C(=O)NCCN(C)Cc4ccccc4)c3c2)CC1,1.9,-3.4,.,.,.,.
CCOc1cc(CNCCO)cc(Br)c1OCc1cccs1,-3.1,-1.2,1.3,-2.3,-1.7,.
CC1(C)Cc2c(C#N)c(N)sc(=S)c2CO1,2.4,0.9,42.8*,39.8*,30.8*,11.7
CCOC(=O)CNc1c(-c2ccc(OC)cc2)nc2ccc(Cl)cn12,3.4,-11.2,17.6,16.0,36.6*,20.1
Nc1c(NCCC2=CCCCC2)c(=O)[nH]c(=O)n1Cc1ccccc1,7.2,-49.9*,41.4*,41.7*,47.5*,-1.5
SMILES,eLon inh,MEX-5 binding,MCL1 BIM primary,BCLXL inh,GLD-1 TGE inh,GLD-1 TGE cf
CCSc1nnc(Cc2cc(=O)[nH]c(=O)[nH]2)n1-c1ccc(Cl)cc1,13.3,1.1,4.3,10.2,15.4,.
Cc1cc(C)nc(N(C#N)Cc2cccc3ccccc23)n1,-5.0,1.9,0.5,3.9,3.7,.
O=C(Nc1cccc(S(=O)(=O)N2CCOCC2)c1)c1cc(=O)[nH]c2ccccc12,-8.7,.,.,.,3.6,.
CCN(CC)C(=O)N1CCN(C(=O)N2CCOCC2)CC1,-6.3,-1.3,2.0,4.6,1.6,.
COc1ccc2c(ccc[n+]2[O-])c1,-11.3,.,.,.,.,.
CC1CC(C)CN(C(=S)Nc2ccc(SC(F)F)cc2)C1 (configuration not stated),10.5,0.0,0.1,2.6,42.7*,4.2
Cn1c(=O)c2cc(NCc3ccccc3)nnc2n(C)c1=O,-1.6,-2.6,44.1*,46.3*,32.3*,4.5
CCCS(=O)(=O)c1c(S(=O)(=O)CCC)c2c(N)cccn2c1C(=O)OC,4.1,-10.3,12.1,21.1,35.4*,-1.4
O=C1C2C(C(=O)N1Cc1ccco1)C1C=CC2C12CC2 (configuration not stated),-2.3,1.2,-6.0,0.8,-3.0,.
O=C1C=CC(c2c[nH]c3ccccc23)CC1 (configuration not stated),1.0,.,.,.,.,.
CCN1C(=O)[C@@H]2[C@H](C1=O)[C@@H]1C(=O)Nc3ccccc3C(=O)N1[C@@H]2c1cccc(C)c1,6.2,.,1.6,2.3,9.2,.
C=CCN1C(=O)N/C(=C/c2ccc(C)o2)C1=O,12.4,-4.0,24.3,15.9,41.7*,-14.2
O=C(Nc1ccc2cn[nH]c2c1)c1c(Cl)cccc1Cl,-6.9,-0.5,-5.7,4.7,0.8,.
COc1ccc(C(=O)c2c(NC(C)=O)sc3c2CCN(C(=O)OC(C)(C)C)C3)cc1,1.5,1.5,-2.2,0.9,-6.0,.
N#CC1=C(N)Oc2c(oc(CO)cc2=O)C1c1ccccc1[N+](=O)[O-] (configuration not stated),12.8,-10.4,36.9,37.6*,37.1*,26.4
CCN(CC(=O)NCc1ccc(F)cc1)C(=O)c1ccc(COc2ccccc2)cc1,-6.3,0.7,-16.1,-1.5,3.0,.
CCN(Cc1ccncc1)C(=S)Nc1c(C)cccc1C,3.5,-0.6,47.3*,43.6*,36.6*,3.8
COCCn1c(CN2CCN(c3ccccc3)CC2)nc2c1c(=O)n(C)c(=O)n2C,-0.3,-0.1,38.0,27.8,32.9*,-2.4
CC(C)c1ccc(/C=N/n2nnnc2Nc2ccccc2)cc1,-3.2,-0.4,39.7,42.8*,48.9*,-9.9
CC(C)=CCc1cc([C@@H]2CC(=O)c3ccc(O)c(CC=C(C)C)c3O2)ccc1O,-3.5,-2.6,0.6,1.5,43.1*,-5.7
